Test results as given in PubChem BioAssay (NCI).
Compounds without any hit were thinned out: in the full panel of roughly 79,000, 15% have a hit. Calls of active or inactive are those of the source. Cut-off read from the data, not from the text of the source: active = growth inhibition above about 70%; inactive = the rest.

Tests used:
[1] = NCI Yeast Anticancer Drug Screen. Data for the rad52 strain (AID 147);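 note: 0% = growth of vehicle-treated control cultures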; details: S. cerevisiae rad52 mutant growth inhibition, hits give high values
Method in brief: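 Read-out: growth inhibition versus vehicle-treated controls. Cells were a DNA repair-deficient yeast strain treated with compounds.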

[2] = NCI Yeast Anticancer Drug Screen. Data for the wt1 strain (AID 149);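 note: 0% = growth of vehicle-treated wt1 cultures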; details: S. cerevisiae wt1 strain (SPY 50644) growth inhibition, hits give high values
Method in brief: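 Vehicle-normalised growth inhibition; strain wt1; compound exposure.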

[3] = NCI Yeast Anticancer Drug Screen. Data for the rad50EPP+ strain (AID 151);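 note: 0% = growth of vehicle-treated control cultures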; details: S. cerevisiae rad50 mutant strain, hits give high values
Method in brief: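 Growth inhibition read against vehicle controls in rad50EPP+ yeast, a strain altered in DNA damage repair, after compound exposure.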

[4] = NCI Yeast Anticancer Drug Screen. Data for the mgt1 strain (AID 153); details: S. cerevisiae mgt1 mutant growth inhibition, hits give high values
Method in brief: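 mgt1 yeast grown with test compound; read-out is growth inhibition versus vehicle-treated cultures.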

[5] = NCI Yeast Anticancer Drug Screen. Data for the rad50 strain (AID 155);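 note: 0% = growth of vehicle-only cultures of the same strain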; details: S. cerevisiae rad50 strain growth inhibition, hits give high values
Method in brief: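 A DNA repair-deficient yeast mutant serves as the test organism; compound-induced growth inhibition is calculated against vehicle-treated cells.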

[6] = NCI Yeast Anticancer Drug Screen. Data for the mec2-1 strain (AID 157); details: S. cerevisiae mec2-1 strain, hits give high values
Method in brief: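 Yeast mec2-1 mutant treated with compound. Readout: growth inhibition vs vehicle controls.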

[7] = NCI Yeast Anticancer Drug Screen. Data for the rad14 strain (AID 159);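 note: 0% = growth of vehicle-treated control cultures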; details: S. cerevisiae rad14 strain growth inhibition, hits give high values
Method in brief: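 Vehicle-treated cultures served as the baseline for growth inhibition of a DNA repair-mutant yeast strain exposed to each compound.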

[8] = NCI Yeast Anticancer Drug Screen. Data for the sgs1 mgt1 strain (AID 161);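 note: 0% = growth of cultures given vehicle only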; details: S. cerevisiae sgs1 mgt1 strain, hits give high values
Method in brief: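 Test agents were incubated with a DNA-repair-mutant yeast strain. Growth was then read and compared against vehicle-treated controls.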

[9] = NCI Yeast Anticancer Drug Screen. Data for the CLN2oe strain (AID 163);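 note: 0% = growth of vehicle-only control cultures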; details: S. cerevisiae CLN2oe strain, hits give high values
Method in brief: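 Read-out: yeast growth inhibition, expressed relative to vehicle-only controls. The strain bears an engineered cell-cycle alteration.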

[10] = NCI Yeast Anticancer Drug Screen. Data for the cln2 rad14 strain (AID 165);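 note: 0% = growth equal to vehicle treated cultures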; details: S. cerevisiae cln2 rad14 strain, hits give high values
Method in brief: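 cln2 rad14 yeast strain; compound exposure; growth inhibition read vs vehicle controls.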

[11] = NCI Yeast Anticancer Drug Screen. Data for the bub3 strain (AID 167); details: S. cerevisiae bub3 mutant strain, hits give high values
Method in brief: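 Inhibition values come from growth of compound-treated mutant yeast normalised to vehicle-treated controls.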

[12] = NCI Yeast Anticancer Drug Screen. Data for the wt2 strain (AID 169);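 note: 0% = growth of vehicle-treated yeast cultures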; details: S. cerevisiae wt2 strain growth inhibition, hits give high values
Method in brief: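 Read-out: growth inhibition versus vehicle-treated control cultures after compound exposure of the yeast strain.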

[13] = NCI Yeast Anticancer Drug Screen. Data for the mlh1 strain (AID 171);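 note: 0% = growth of vehicle-treated control cultures of the same strain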; details: S. cerevisiae mlh1 strain growth inhibition, hits give high values
Method in brief: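 Read-out: growth inhibition versus vehicle controls. Strain: engineered yeast with a defined DNA repair or cell cycle defect, compound-treated.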

[14] = NCI Yeast Anticancer Drug Screen. Data for the sgs1 strain (AID 173);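 note: 0% = growth of vehicle-only control cultures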; details: S. cerevisiae sgs1 mutant, hits give high values
Method in brief: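 Read-out: yeast growth inhibition relative to vehicle controls, following compound exposure of a strain with a defined DNA repair/cell cycle alteration.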

[15] = NCI Yeast Anticancer Drug Screen. Data for the mlh1 rad18 strain (AID 175); details: S. cerevisiae mlh1 rad18 strain growth inhibition, hits give high values
Method in brief: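 Yeast w/ defined DNA-repair lesions; compound exposure; growth vs vehicle controls → % inhibition.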

[16] = NCI Yeast Anticancer Drug Screen. Data for the rad18 strain (AID 177); details: S. cerevisiae rad18 mutant growth inhibition, hits give high values
Method in brief: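 Readout: growth inhibition vs vehicle controls. Cells: genetically altered yeast strain, DNA repair defect.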

[17] = at 5.0 µM (retest, dose inferred, filed as 0.5)
[18] = at 50.0 µM (retest, dose inferred, filed as 5.0)

Measured: growth inhibition

Cc1cc(S(=O)(=O)Nc2nnc3cnc4ccccc4n23)c(S)cc1Cl
inactive: [1]; at 1.2 µM -1% | [1]; at 3.7 µM 0% | [1]; at 11.0 µM 4% | [1]; at 33.0 µM 17% | [1]; at 100.0 µM 43% | [2]; at 1.2 µM -1% | [2]; at 3.7 µM -3% | [2]; at 11.0 µM 4% | [2]; at 33.0 µM 11% | [2]; at 100.0 µM 28% | [3]; at 1.2 µM -3% | [3]; at 3.7 µM -16% | [3]; at 11.0 µM -25% | [3]; at 33.0 µM -57% | [3]; at 100.0 µM -59% | [4]; at 1.2 µM -2% | [4]; at 3.7 µM -2% | [4]; at 11.0 µM -1% | [4]; at 33.0 µM 26% | [4]; at 100.0 µM 34% | [5]; at 1.2 µM 0% | [5]; at 3.7 µM 0% | [5]; [17] -3% | [5]; at 11.0 µM 2% | [5]; at 33.0 µM 12% | [5]; [18] 60% | [5]; at 50.0 µM -14.9% | [5]; at 100.0 µM 37% | [6]; at 1.2 µM -1% | [6]; at 3.7 µM 0% | [6]; [17] 2% | [6]; at 11.0 µM 6% | [6]; at 33.0 µM 19% | [6]; [18] 61% | [6]; at 50.0 µM 1.7% | [6]; at 100.0 µM 54% | [7]; at 1.2 µM -1% | [7]; at 3.7 µM 3% | [7]; at 11.0 µM 9% | [7]; at 33.0 µM 21% | [7]; at 100.0 µM 40% | [8]; [17] -1% | [8]; [18] 47% | [8]; at 50.0 µM -11.9% | [9]; at 1.2 µM 3% | [9]; at 3.7 µM 3% | [9]; at 11.0 µM 16% | [9]; at 33.0 µM 24% | [9]; at 100.0 µM 44% | [10]; [17] 48% | [10]; [18] 54% | [10]; at 50.0 µM 52% | [11]; at 1.2 µM 4% | [11]; at 3.7 µM 1% | [11]; [17] 11% | [11]; at 11.0 µM 2% | [11]; at 33.0 µM 10% | [11]; at 50.0 µM -18.8% | [11]; at 100.0 µM 32% | [12]; at 1.2 µM -1% | [12]; at 3.7 µM -2% | [12]; at 11.0 µM 4% | [12]; at 33.0 µM 14% | [12]; at 100.0 µM 35% | [13]; at 1.2 µM -3% | [13]; at 3.7 µM -4% | [13]; at 11.0 µM 1% | [13]; at 33.0 µM 13% | [13]; at 100.0 µM 43% | [14]; at 1.2 µM -2% | [14]; at 3.7 µM 1% | [14]; at 11.0 µM 2% | [14]; at 33.0 µM 22% | [14]; at 100.0 µM 58% | [15]; [17] 8% | [15]; at 50.0 µM 15.2% | [16]; at 1.2 µM -6% | [16]; at 3.7 µM -1% | [16]; at 11.0 µM 21% | [16]; at 33.0 µM 14% | [16]; at 100.0 µM 48%
active: [11]; [18] 70% | [15]; [18] 82%
